Test results: PubChem BioAssay (NCATS)
Inconclusive results are not listed. Activity calls are given as the source filed them. Unless noted, calls follow the shape of the dose curve; as a rule, active = well fitted curve in the direction sought with a large enough effect; inconclusive = small, poorly fitted or top-dose-only effect, or another doubt; inactive = no such curve, though single readings can be large; an effect the other way counts as inactive or inconclusive.

Experiments:
[1] = biological target: Luciferin 4-monooxygenase (Photinus pyralis) (UniProt P08659); assay: Biochemical firefly luciferase enzyme assay for NPC (AID 624030);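 also: purified P. pyralis luciferase at 10 nM with luciferin and ATP substrate; 0% = DMSO and -100% = full luciferase inhibition by PTC124 control; nearly all actives have a fitted effect of over 70% in size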
How it was run: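 Purified P. pyralis luciferase at 10 nM in 50 mM Tris Acetate (final), luminescence read within 5 minutes of enzyme addition to compounds. Activity normalised to PTC124 versus DMSO; concentration-response curves classed by r2, magnitude and activity.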

[2] = S16 Schwann cell viability assay (CellTiter-Glo assay) (AID 624031);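 also: native untransfected S16 rat Schwann cells; cellular ATP luminescence as a viability measure; plate controls were DMSO-treated cells for no effect and cell-free wells for full effect; nearly all actives have a fitted effect of over 70% in size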
How it was run: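 Following overnight culture in 10% FBS DMEM, parental S16 rat Schwann cells are dosed for 24 h at 37 °C. Viability is read as CellTiter-Glo luminescence and expressed as % activity relative to DMSO (0%) and no-cell wells.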

[3] = S16 Schwann cell PMP22 intronic element firefly luciferase assay (AID 624032);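 also: plate controls were DMSO for no effect and PTC124 positive control mean for full effect; nearly all actives have a fitted effect of over 30% in size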
How it was run: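 Rat S16 Schwann cells stably carrying firefly luciferase driven by a PMP22 intronic element, in 10% FBS, treated 24 h at 37 C. ONE-Glo luminescence normalized to PTC124 control and DMSO (0%); curves classed by r2, magnitude and activity.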

[4] = S16 Schwann cell PMP22 intronic element beta-lactamase assay (AID 624044; calls by dose curve;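 also: 0% = DMSO and -100% = potassium clavulanate positive control; nearly all actives have a fitted effect of over 15% in size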)
How it was run: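 Beta-lactamase reporter under a PMP22 intronic regulatory element in stable S16 rat Schwann cells; 24 h compound exposure. 460 nm blue signal normalized between DMSO (0%) and potassium clavulanate, with 535 nm FRET tracking viability; curves classed by r2 and response.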

C2A = assay: qHTS profiling for inhibitors of Plasmodium falciparum proliferation (AID 504749);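 also: 0% = DMSO vehicle and full inhibition = artemisinin control; nearly all actives have a fitted effect of over 60% in size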; conditions: P. falciparum in erythrocytes, SYBR Green DNA, 72 h; series mostly up to 28.7 µM
How it was run: (§1)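 Each compound contacts P. falciparum-infected red blood cells for 72 h at 37 C; lysis buffer (Tris, EDTA, saponin, Triton X, SYBR Green I) is added and fluorescence measured next morning; values normalized to controls.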

CP217 = assay: as above; conditions: P. falciparum in erythrocytes, SYBR Green DNA, 72 h; series mostly up to 28.7 µM
How it was run: as §1

CP237 = assay: as above; conditions: P. falciparum in erythrocytes, SYBR Green DNA, 72 h; series mostly up to 28.7 µM
How it was run: as §1

CP250 = assay: as above; conditions: P. falciparum in erythrocytes, SYBR Green DNA, 72 h; series mostly up to 28.7 µM
How it was run: as §1

CP252 = assay: as above; conditions: P. falciparum in erythrocytes, SYBR Green DNA, 72 h; series mostly up to 28.7 µM
How it was run: as §1

CP256 = assay: as above; conditions: P. falciparum in erythrocytes, SYBR Green DNA, 72 h; series mostly up to 28.7 µM
How it was run: as §1

CP260 = assay: as above; conditions: P. falciparum in erythrocytes, SYBR Green DNA, 72 h; series mostly up to 28.7 µM
How it was run: as §1

Dd2 = assay: as above; conditions: P. falciparum in erythrocytes, SYBR Green DNA, 72 h; series mostly up to 28.7 µM
How it was run: as §1

ECU = assay: as above; conditions: P. falciparum in erythrocytes, SYBR Green DNA, 72 h; series mostly up to 28.7 µM
How it was run: as §1

ICS = assay: as above; conditions: P. falciparum in erythrocytes, SYBR Green DNA, 72 h; series mostly up to 28.7 µM
How it was run: as §1

JCK = assay: as above; conditions: P. falciparum in erythrocytes, SYBR Green DNA, 72 h; series mostly up to 28.7 µM
How it was run: as §1

N140 = assay: as above; conditions: P. falciparum in erythrocytes, SYBR Green DNA, 72 h; series mostly up to 28.7 µM
How it was run: as §1

P93_24 = assay: as above; conditions: P. falciparum in erythrocytes, SYBR Green DNA, 72 h; series mostly up to 28.7 µM
How it was run: as §1

SC27B = assay: as above; conditions: P. falciparum in erythrocytes, SYBR Green DNA, 72 h; series mostly up to 28.7 µM
How it was run: as §1

[5] = Cell Viability - HUV-EC-C (AID 542);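 also: cells exposed to compound for 40 hours; % is scaled to controls: 0 for no effect and ±100 for the full control effect; nearly all actives have a fitted effect of over 35% in size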
How it was run: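 Cells were seeded at 1000 per well and incubated 5 hr at 37 °C before compound addition. After 40 hr at 37 °C, CellTiter-Glo reagent was added for 20 min and luminescence read. AC50 values came from Hill-equation modelling.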

[6] = biological target: Androgen receptor (Homo sapiens) (UniProt P10275); assay: qHTS assay for small molecule agonists of androgen receptor signaling (AID 588515; active = well fitted curve in the direction sought with a large enough effect in the signal ratio, with a control signal flat; the % refers to the signal ratio; also: % is scaled to controls: 0 for no effect and ±100 for the full control effect); conditions: AR-UAS-bla HEK293, beta-lactamase ratio, agonist 16 h; active compounds read high
How it was run: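 Stimulation of an AR-responsive β-lactamase reporter in GripTite HEK293 cells was measured after 16 h compound exposure at 37 °C, via CCF4 fluorescence after 2 h RT. EC50 from Hill fits, normalized to R1881 at 30 nM.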

Chain of Androgen receptor (Homo sapiens) (P10275 whole entry, looked up): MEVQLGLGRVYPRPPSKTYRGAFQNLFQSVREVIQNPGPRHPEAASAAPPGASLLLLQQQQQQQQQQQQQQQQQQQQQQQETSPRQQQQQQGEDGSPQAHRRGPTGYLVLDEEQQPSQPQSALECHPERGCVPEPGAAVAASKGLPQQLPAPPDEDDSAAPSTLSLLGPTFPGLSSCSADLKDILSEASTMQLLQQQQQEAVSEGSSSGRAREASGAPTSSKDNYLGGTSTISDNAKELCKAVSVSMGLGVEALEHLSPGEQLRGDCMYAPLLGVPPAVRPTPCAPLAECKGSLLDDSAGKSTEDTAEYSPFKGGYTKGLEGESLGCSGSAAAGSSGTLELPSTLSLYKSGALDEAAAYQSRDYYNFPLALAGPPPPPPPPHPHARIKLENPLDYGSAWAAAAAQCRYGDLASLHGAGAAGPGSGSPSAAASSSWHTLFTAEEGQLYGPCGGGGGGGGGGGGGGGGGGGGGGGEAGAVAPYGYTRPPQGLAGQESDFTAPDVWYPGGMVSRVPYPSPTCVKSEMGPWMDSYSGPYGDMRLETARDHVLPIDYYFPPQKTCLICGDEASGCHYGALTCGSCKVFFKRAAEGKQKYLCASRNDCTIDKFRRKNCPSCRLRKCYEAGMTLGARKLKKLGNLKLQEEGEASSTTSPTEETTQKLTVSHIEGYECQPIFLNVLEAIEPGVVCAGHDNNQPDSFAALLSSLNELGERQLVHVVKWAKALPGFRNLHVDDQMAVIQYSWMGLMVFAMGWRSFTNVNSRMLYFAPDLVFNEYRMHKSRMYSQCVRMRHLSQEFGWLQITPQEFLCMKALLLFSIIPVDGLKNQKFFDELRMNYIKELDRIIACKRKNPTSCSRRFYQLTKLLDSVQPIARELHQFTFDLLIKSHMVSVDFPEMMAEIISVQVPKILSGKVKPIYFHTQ
Chain of Luciferin 4-monooxygenase (Photinus pyralis) (P08659 whole entry, looked up): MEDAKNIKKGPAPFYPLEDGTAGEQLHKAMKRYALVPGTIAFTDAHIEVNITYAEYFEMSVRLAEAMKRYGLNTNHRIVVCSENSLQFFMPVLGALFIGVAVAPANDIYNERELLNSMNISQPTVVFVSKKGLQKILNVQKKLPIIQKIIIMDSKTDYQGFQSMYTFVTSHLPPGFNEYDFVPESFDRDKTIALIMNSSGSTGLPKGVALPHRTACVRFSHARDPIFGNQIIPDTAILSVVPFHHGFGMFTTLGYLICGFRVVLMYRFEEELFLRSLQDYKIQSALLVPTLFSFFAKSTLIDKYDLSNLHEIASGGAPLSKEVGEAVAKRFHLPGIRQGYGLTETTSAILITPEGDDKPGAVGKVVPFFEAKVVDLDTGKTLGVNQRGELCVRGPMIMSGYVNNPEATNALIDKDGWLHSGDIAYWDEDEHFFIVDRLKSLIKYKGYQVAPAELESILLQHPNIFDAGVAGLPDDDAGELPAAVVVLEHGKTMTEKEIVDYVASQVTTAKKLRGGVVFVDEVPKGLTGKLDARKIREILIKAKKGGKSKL

CC(=O)OC1CC2CCC1(C)C2(C)C (stereo not given)
inactive: Potency [1] | Potency [2] | Potency [3] | Potency [4] | Potency (C2A) | Potency (CP217) | Potency (CP237) | Potency (CP250) | Potency (CP252) | Potency (CP256) | Potency (CP260) | Potency (Dd2) | Potency (ECU) | Potency (ICS) | Potency (JCK) | Potency (N140) | Potency (P93_24) | Potency (SC27B)

C=CC(=C)CCC=C(C)C
inactive: outcome [5]

CC1=C2[C@H](/C=C(\C)C(=O)O)CC[C@@H](C)[C@H]2CC1
inactive: activation [6] -0.457%
